Experimental data as given in paper PMC7862700, “An all-to-all approach to the identification of sequence-specific readers for epigenetic DNA modifications on cytosine”.

What was measured:
Test in all cases: DAPPL (digital affinity profiling via proximity ligation, sequencing); 10 mM Tris-HCl pH 7.5, 50 mM NaCl, 1 mM DTT, 4% glycerol, room temperature, 30 min; GST-TFs on glutathione beads, 16-mer random dsDNA library, 0.1% formaldehyde crosslink after washing; high values mean tight binding
FLI1 = target: T1, FLI1 (Homo sapiens, UniProt Q01543 1-452); details: protein: recombinant; tags: N-terminal GST; dsDNA, one strand shown
T1 sequence: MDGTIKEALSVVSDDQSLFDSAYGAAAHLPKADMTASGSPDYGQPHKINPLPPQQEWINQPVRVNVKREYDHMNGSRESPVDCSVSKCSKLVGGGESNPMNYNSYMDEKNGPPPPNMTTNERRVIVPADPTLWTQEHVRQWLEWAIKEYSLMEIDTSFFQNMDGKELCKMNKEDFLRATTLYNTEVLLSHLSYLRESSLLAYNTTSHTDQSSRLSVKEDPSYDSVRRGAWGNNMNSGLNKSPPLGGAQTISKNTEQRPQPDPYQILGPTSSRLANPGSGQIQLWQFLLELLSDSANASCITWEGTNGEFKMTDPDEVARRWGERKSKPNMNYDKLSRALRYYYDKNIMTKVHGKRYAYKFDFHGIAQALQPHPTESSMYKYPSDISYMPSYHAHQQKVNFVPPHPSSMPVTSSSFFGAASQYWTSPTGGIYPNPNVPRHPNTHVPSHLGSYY
How it was run: (§1)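 Binding signal is defined as a hexamer's read frequency for one factor over its frequency for the tag-only sample. To obtain reads, GST-fused human transcription factors were expressed in yeast, captured on glutathione beads, barcoded with DNA and pooled with that sample. Pools met 200 nmole of a 16-mer random double-stranded DNA library in Tris/NaCl/DTT/glycerol buffer for 30 min at room temperature before washing, 0.1% formaldehyde crosslinking, proximity ligation (BsaI/T4 ligase, 1 h, 37 °C), PCR and Illumina NextSeq500 sequencing.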

ELK1 = target: T2, ELK1 (Homo sapiens, UniProt P19419 1-428); details: protein: recombinant; tags: N-terminal GST; dsDNA, one strand shown
T2 sequence: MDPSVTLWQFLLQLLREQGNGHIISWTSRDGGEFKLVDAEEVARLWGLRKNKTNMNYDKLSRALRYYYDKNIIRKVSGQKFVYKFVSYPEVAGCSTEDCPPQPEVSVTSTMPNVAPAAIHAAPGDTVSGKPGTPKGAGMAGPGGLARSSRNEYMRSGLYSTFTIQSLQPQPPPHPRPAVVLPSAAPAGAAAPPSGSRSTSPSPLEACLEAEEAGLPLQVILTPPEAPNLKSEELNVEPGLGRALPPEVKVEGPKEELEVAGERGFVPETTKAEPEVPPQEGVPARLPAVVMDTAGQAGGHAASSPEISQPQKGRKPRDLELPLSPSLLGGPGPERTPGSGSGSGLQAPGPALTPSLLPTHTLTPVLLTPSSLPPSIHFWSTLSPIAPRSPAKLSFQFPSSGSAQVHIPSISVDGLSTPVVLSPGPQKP
How it was run: as §1

GABPA = target: T3, GABPA (Homo sapiens, UniProt Q06546 1-454); details: protein: recombinant; tags: N-terminal GST; dsDNA, one strand shown
T3 sequence: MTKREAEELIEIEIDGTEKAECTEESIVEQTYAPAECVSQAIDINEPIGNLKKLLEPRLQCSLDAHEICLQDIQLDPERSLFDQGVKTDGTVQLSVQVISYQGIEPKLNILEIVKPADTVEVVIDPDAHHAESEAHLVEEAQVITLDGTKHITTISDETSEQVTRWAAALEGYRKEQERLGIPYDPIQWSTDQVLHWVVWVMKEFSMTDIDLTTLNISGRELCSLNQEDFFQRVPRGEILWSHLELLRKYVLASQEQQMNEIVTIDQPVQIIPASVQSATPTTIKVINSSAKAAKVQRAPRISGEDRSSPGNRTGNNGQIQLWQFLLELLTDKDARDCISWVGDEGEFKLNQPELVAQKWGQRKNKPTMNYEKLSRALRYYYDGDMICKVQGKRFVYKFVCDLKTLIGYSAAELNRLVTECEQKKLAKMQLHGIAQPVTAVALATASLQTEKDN
How it was run: as §1

ERG = target: T4, ERG (Homo sapiens, UniProt P11308 1-479); details: protein: recombinant; tags: N-terminal GST; dsDNA, one strand shown
T4 sequence: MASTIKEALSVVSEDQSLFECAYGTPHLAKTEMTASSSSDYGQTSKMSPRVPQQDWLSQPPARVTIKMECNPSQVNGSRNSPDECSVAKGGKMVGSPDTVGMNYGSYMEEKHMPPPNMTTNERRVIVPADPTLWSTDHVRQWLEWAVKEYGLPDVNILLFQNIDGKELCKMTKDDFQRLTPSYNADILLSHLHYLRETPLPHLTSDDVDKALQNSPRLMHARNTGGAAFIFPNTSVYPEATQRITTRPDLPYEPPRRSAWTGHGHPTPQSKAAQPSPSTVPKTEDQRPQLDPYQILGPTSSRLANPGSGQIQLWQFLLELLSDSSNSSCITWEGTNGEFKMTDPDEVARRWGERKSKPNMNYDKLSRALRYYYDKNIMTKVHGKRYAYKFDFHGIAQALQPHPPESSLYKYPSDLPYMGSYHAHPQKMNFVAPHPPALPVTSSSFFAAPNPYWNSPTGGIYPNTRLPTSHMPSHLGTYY
How it was run: as §1

ELF1 = ELF1 (Homo sapiens, UniProt P32519 1-619); details: protein: recombinant; tags: N-terminal GST; dsDNA, one strand shown
How it was run: as §1

EHF = target: T5, EHF (Homo sapiens, UniProt Q9NZC4 1-300); details: protein: recombinant; tags: N-terminal GST; dsDNA, one strand shown
T5 sequence: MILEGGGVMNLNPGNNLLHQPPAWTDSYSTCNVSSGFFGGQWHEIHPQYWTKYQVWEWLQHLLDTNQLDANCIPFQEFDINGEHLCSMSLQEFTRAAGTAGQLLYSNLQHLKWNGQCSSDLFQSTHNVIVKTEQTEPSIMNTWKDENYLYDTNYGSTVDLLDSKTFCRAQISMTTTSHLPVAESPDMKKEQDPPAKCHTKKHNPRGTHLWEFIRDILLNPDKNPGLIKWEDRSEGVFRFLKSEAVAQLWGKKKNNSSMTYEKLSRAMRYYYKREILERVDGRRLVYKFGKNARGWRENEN
How it was run: as §1

SPI1 = SPI1 (Homo sapiens, UniProt P17947 1-270); details: protein: recombinant; tags: N-terminal GST; dsDNA, one strand shown
How it was run: as §1

SPIB = SPIB (Homo sapiens, UniProt Q01892 1-262); details: protein: recombinant; tags: N-terminal GST; dsDNA, one strand shown
How it was run: as §1

ELK3 = target: T6, ELK3 (Homo sapiens, UniProt P41970 1-407); details: protein: recombinant; tags: N-terminal GST; dsDNA, one strand shown
T6 sequence: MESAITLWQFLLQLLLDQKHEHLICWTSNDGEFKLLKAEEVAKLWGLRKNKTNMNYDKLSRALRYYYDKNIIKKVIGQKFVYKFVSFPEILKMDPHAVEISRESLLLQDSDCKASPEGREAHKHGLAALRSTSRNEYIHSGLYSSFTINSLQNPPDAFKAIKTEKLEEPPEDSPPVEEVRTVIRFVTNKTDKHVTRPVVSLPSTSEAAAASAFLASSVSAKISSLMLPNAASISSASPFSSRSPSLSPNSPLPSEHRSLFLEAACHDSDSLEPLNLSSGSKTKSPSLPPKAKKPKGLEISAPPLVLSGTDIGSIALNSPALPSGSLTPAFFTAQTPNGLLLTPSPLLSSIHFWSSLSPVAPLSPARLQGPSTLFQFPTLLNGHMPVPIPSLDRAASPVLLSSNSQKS
How it was run: as §1

FEV = target: T7, FEV (Homo sapiens, UniProt Q99581 1-238); details: protein: recombinant; tags: N-terminal GST; dsDNA, one strand shown
T7 sequence: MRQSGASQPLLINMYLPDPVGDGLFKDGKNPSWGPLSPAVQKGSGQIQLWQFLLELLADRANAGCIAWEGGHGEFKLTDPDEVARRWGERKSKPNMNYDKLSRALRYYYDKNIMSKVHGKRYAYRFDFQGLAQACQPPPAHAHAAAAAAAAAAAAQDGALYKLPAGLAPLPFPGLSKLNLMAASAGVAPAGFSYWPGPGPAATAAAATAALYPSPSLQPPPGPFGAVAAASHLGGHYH
How it was run: as §1

ETV5 = ETV5 (Homo sapiens, UniProt P41161 1-510); details: protein: recombinant; tags: N-terminal GST; dsDNA, one strand shown
How it was run: as §1

HSF1 = HSF1 (Homo sapiens, UniProt Q00613 1-529); details: protein: recombinant; tags: N-terminal GST; chain copies: 3; dsDNA, one strand shown
How it was run: as §1

SPIC = target: T8, SPIC (Homo sapiens, UniProt Q8N5J4 1-248); details: protein: recombinant; tags: N-terminal GST; dsDNA, one strand shown
T8 sequence: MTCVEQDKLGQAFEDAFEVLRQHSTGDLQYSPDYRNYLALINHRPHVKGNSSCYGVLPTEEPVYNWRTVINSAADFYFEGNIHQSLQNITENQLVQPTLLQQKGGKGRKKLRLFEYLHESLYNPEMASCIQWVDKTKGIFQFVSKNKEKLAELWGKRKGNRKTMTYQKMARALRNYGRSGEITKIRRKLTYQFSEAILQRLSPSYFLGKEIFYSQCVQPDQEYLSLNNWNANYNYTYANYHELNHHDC
How it was run: as §1

ELF4 = ELF4 (Homo sapiens, UniProt Q99607 1-663); details: protein: recombinant; tags: N-terminal GST; dsDNA, one strand shown
How it was run: as §1

ELK4 = target: T9, ELK4 (Homo sapiens, UniProt P28324-2 1-405); details: protein: recombinant; tags: N-terminal GST; dsDNA, one strand shown
T9 sequence: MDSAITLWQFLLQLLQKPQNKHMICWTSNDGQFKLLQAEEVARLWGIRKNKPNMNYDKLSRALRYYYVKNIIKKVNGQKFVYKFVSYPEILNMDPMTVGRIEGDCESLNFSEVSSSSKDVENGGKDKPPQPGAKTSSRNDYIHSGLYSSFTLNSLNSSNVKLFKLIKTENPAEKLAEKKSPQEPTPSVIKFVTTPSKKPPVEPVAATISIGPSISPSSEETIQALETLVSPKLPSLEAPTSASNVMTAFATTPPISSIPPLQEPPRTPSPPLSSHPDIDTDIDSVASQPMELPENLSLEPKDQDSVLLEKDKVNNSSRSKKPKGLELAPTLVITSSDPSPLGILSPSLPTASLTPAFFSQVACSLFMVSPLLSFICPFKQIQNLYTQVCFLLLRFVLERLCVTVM
How it was run: as §1

ETV2 = target: T10, ETV2 (Homo sapiens, UniProt O00321 1-342); details: protein: recombinant; tags: N-terminal GST; dsDNA, one strand shown
T10 sequence: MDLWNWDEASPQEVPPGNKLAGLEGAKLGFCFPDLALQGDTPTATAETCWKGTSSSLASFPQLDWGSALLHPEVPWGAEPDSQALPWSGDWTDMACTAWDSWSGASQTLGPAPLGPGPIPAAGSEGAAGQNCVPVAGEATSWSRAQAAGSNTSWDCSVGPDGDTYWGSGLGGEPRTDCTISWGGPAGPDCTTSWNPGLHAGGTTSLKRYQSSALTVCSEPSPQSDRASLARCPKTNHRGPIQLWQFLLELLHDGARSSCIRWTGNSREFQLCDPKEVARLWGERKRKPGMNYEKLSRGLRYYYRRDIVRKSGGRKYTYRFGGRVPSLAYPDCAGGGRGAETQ
How it was run: as §1

ELF3 = target: T11, ELF3 (Homo sapiens, UniProt P78545 1-371); details: protein: recombinant; tags: N-terminal GST; dsDNA, one strand shown
T11 sequence: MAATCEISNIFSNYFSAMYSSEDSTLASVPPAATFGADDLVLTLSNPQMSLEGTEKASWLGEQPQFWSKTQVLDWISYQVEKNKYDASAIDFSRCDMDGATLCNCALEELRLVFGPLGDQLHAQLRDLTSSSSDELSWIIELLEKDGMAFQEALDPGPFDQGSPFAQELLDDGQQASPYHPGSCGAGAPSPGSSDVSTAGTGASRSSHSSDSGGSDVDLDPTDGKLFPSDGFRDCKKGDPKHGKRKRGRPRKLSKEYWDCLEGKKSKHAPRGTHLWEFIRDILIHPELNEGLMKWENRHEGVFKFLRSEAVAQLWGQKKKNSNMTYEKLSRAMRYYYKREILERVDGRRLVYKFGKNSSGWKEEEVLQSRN
How it was run: as §1

CRX = CRX (Homo sapiens, UniProt O43186 1-299); details: protein: recombinant; tags: N-terminal GST; dsDNA, one strand shown
How it was run: as §1

ETV1 = ETV1 (Homo sapiens, UniProt P50549 1-477); details: protein: recombinant; tags: N-terminal GST; dsDNA, one strand shown
How it was run: as §1

Sequence of CRX (O43186 whole entry): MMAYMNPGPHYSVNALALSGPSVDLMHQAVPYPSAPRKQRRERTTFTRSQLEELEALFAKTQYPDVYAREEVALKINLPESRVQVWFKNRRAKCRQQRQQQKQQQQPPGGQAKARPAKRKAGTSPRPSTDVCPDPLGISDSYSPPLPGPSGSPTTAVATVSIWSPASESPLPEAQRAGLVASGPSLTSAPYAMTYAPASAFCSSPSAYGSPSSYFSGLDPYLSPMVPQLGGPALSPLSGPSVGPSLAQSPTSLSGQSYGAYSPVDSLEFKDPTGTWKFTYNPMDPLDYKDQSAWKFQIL
Sequence of SPIB (Q01892 whole entry): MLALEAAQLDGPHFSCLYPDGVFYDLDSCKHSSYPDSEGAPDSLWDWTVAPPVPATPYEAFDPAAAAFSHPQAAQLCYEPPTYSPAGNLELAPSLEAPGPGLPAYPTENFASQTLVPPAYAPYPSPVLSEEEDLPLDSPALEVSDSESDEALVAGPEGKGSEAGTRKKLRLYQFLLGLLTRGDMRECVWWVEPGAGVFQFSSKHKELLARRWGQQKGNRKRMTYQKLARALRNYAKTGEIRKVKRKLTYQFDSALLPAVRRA
Sequence of ETV5 (P41161 whole entry): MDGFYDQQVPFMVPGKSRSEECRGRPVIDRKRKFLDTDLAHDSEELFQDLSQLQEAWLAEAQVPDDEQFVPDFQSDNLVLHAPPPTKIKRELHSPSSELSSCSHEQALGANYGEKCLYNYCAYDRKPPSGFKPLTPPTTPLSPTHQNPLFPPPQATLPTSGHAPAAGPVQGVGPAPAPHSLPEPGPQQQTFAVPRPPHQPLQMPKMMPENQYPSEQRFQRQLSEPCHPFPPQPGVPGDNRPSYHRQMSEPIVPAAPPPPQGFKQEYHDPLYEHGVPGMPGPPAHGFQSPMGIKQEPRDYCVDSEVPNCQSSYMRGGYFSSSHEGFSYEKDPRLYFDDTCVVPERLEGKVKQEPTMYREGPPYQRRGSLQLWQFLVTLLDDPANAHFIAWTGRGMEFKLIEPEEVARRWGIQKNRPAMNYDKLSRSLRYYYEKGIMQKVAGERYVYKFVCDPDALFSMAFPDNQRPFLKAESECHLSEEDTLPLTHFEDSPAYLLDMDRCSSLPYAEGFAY
Sequence of ELF1 (P32519 whole entry): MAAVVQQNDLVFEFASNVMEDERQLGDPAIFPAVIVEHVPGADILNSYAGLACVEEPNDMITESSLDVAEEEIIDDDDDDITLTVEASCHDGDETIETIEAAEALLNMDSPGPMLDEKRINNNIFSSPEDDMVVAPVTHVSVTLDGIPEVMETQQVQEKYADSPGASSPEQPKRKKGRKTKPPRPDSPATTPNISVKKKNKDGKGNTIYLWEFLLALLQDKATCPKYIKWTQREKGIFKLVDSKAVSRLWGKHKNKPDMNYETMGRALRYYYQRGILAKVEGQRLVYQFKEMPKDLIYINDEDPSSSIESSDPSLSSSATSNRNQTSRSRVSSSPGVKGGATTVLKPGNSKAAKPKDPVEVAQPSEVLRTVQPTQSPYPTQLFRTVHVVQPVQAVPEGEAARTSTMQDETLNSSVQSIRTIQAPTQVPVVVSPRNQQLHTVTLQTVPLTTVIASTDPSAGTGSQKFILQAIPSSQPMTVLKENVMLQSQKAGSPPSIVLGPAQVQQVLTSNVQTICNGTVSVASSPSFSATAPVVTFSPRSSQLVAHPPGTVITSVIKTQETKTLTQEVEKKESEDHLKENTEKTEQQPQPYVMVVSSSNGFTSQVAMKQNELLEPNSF
Sequence of ETV1 (P50549 whole entry): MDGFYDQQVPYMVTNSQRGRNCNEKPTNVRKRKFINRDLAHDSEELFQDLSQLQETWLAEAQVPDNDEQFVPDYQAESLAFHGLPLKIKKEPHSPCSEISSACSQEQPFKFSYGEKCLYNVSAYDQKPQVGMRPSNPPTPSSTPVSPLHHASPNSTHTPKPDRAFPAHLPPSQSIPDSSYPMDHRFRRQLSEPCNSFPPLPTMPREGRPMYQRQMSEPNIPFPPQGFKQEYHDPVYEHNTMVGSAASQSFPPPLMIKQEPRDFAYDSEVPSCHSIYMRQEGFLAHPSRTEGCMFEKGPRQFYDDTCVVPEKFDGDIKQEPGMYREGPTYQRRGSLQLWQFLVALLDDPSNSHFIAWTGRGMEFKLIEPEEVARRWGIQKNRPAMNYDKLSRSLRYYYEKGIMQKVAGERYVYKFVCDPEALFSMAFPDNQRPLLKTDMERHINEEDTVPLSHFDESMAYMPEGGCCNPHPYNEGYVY
Sequence of HSF1 (Q00613 whole entry): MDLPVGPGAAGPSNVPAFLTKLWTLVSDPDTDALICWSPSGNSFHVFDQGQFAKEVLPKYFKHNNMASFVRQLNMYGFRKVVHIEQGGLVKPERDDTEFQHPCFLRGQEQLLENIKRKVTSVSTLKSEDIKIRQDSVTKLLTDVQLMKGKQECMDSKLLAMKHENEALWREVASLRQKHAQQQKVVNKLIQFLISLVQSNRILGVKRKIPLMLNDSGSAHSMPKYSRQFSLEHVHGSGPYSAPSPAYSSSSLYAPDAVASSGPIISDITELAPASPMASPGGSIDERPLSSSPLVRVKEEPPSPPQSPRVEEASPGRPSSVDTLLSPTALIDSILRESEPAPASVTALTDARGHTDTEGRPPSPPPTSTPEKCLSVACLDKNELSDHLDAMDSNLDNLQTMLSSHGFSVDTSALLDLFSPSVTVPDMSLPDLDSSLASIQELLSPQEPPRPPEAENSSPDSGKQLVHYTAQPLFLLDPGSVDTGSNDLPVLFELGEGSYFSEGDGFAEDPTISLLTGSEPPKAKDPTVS
Sequence of ELF4 (Q99607 whole entry): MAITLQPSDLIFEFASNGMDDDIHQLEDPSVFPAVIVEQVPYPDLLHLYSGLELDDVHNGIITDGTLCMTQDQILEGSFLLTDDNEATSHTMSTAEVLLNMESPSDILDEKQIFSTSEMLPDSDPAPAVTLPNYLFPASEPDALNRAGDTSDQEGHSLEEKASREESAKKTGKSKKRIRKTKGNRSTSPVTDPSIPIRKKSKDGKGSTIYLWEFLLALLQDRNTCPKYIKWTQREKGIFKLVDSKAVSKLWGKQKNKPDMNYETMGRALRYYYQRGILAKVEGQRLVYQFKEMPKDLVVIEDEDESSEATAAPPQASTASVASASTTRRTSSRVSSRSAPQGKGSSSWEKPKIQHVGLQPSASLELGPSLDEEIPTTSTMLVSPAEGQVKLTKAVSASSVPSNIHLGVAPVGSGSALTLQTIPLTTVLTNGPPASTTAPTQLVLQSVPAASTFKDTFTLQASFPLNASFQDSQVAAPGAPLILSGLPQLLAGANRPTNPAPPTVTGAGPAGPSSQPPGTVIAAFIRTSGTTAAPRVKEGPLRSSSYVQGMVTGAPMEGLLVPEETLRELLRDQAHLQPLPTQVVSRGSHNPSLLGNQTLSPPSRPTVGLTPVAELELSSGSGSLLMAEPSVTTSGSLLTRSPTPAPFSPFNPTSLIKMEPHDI

ACATAA
binding signal (FLI1): 1.01 fold enrichment (6-mer frequency, TF over GST control)
binding signal (ELK1): 1.09 fold enrichment (6-mer frequency, TF over GST control)
binding signal (GABPA): 1.08 fold enrichment (6-mer frequency, TF over GST control)
binding signal (ERG): 1.17 fold enrichment (6-mer frequency, TF over GST control)
binding signal (ELF1): 1.13 fold enrichment (6-mer frequency, TF over GST control)
binding signal (EHF): 1.1 fold enrichment (6-mer frequency, TF over GST control)
binding signal (SPI1): 1.08 fold enrichment (6-mer frequency, TF over GST control)
binding signal (SPIB): 1.1 fold enrichment (6-mer frequency, TF over GST control)
binding signal (ELK3): 1.11 fold enrichment (6-mer frequency, TF over GST control)
binding signal (FEV): 1.04 fold enrichment (6-mer frequency, TF over GST control)
binding signal (ETV5): 1.13 fold enrichment (6-mer frequency, TF over GST control)
binding signal (HSF1): 1.2 fold enrichment (6-mer frequency, TF over GST control)
binding signal (SPIC): 1.19 fold enrichment (6-mer frequency, TF over GST control)
binding signal (ELF4): 1.09 fold enrichment (6-mer frequency, TF over GST control)
binding signal (ELK4): 1.14 fold enrichment (6-mer frequency, TF over GST control)
binding signal (ETV2): 1.15 fold enrichment (6-mer frequency, TF over GST control)
binding signal (ELF3): 1.17 fold enrichment (6-mer frequency, TF over GST control)
binding signal (CRX): 1.34 fold enrichment (6-mer frequency, TF over GST control)
binding signal (ETV1): 1.07 fold enrichment (6-mer frequency, TF over GST control)
